Measured values from PubChem BioAssay AID371 (SRMLSC, 2006).
Among all 3,300 compounds or so, about 280 (8.5%) were called active. The sample as a whole holds a higher share of actives than the screen did. A number with no mark means an inactive call.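 Rule for the calls: active = mean growth inhibition over the two runs of 50% or more; inactive = mean growth inhibition under 50%.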

Assay: A549 NSCLC cell proliferation inhibitors – ATP luminescence, human non-small cell lung line, primary screen (AID 371);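 note: compound exposure lasted 72 h before the ATP read; 0% = untreated cell signal and 100% = no luminescence left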
Conditions: at 10 µM, stronger effect = higher value
In the case of `C=COC(=O)CSc1nc(-c2cccs2)ccc1C#N`, the growth inhibition is reported as 5.33%.
`COc1cccc(NC(=O)C2CC(=O)n3cnnc3S2)c1` (stereo not drawn) gave a growth inhibition of -2.07%.
For `CCOC(=O)CC(=O)CSc1nc(N)c(C#N)c(-c2ccc(Cl)cc2)c1C#N`, the growth inhibition was 5.46%.
With `COc1cccc(/C=C2/CN(C)CC3=C2OC(N)=C(C#N)C3c2cccc(OC)c2)c1` (stereo not drawn) the growth inhibition was 67.5% (active).
In the case of `CC(=O)O[C@]1(C(C)=O)CC[C@H]2[C@@H]3C[C@H](C)C4=CC(=O)CC[C@]4(C)[C@H]3CC[C@@]21C`, the growth inhibition is reported as 50%.
In the case of `N#Cc1c(N2CCOCC2)nc(N2CCCCC2)c2c1CCN(C1CCCCC1)C2`, the growth inhibition is reported as 23.2%.
Compound `Clc1ccc(-c2nnc3sc(Cc4cccs4)nn23)cc1` has a growth inhibition of 15%.
Work on `COc1ccc(OC)c(C2C(C#N)=C(N)Oc3cc(C)[nH]c(=O)c32)c1` (stereo not drawn) yielded a growth inhibition of 3.98%.
Work on `CCCCSc1nc(N)c(C#N)c(-c2cccs2)c1C#N` yielded a growth inhibition of 40.8%.
In the case of `CCOC(=O)C1=C(c2ccccc2)NC(SCC(=O)Nc2ccccc2C)=C(C#N)C1c1ccco1` (stereo not drawn), the growth inhibition is reported as 38.8%.
With `Cc1cc(=O)n2[nH]c(N3C(=O)CCC3=O)nc2n1` the growth inhibition was 1.01%.
`CC(=O)O[C@]1(C(C)=O)CC[C@H]2[C@@H]3C=C(C)C4=CC(=O)CC[C@]4(C)[C@H]3CC[C@@]21C` showed a growth inhibition of 34.5%.
`CCOc1ccc(C2/C(=C(/O)c3ccc(OC)cc3)C(=O)C(=O)N2c2cc(C)on2)cc1OC` (stereo not drawn) gave a growth inhibition of -9.53%.
`COc1cccc(OC)c1C(=O)Nc1nc2ccc(S(C)(=O)=O)cc2s1` gave a growth inhibition of 11.2%.
`O=c1[nH]cnc2c1cnn2Cc1ccccc1` showed a growth inhibition of -3.92%.
With `CCCCC(=O)Nc1c(O)c2ccccc2[nH]c1=O` the growth inhibition was 3.38%.
`CCCCOc1ccccc1C(=O)NCCCC(=O)O` showed a growth inhibition of -2.38%.
With `CC[C@H](C)C(=O)O[C@H]1C[C@@H](C)C=C2C=C[C@H](C)[C@H](CC[C@@H]3C[C@@H](O)CC(=O)O3)[C@H]21` the growth inhibition was 64.9% (active).
Compound `CSC1=C(C#N)C(C)CC(=O)N1` (stereo not drawn) has a growth inhibition of -1.22%.
With `CCCCCC(=O)O[C@]1(C(C)=O)CC[C@H]2[C@@H]3CCC4=CC(=O)CC[C@]4(C)[C@H]3CC[C@@]21C` the growth inhibition was 73.5% (active).
Compound `CCCOC(=O)C1[C@H]2C(=O)N(Cc3ccco3)C[C@]23C=C[C@H]1O3` (stereo partly drawn) has a growth inhibition of 9.74%.
For `CC(C)NCC(O)COc1ccc(CC(N)=O)cc1` (stereo not drawn), the growth inhibition was -2.65%.
Work on `Cc1ccc(/C(O)=C2/C(=O)C(=O)N(Cc3ccco3)C2c2cccs2)cc1` (stereo not drawn) yielded a growth inhibition of -0.53%.
In the case of `O=C1C2ON(c3ccccc3)C(c3ccncc3)C2C(=O)N1c1ccccc1` (stereo not drawn), the growth inhibition is reported as -3.79%.
Compound `CCCCCCn1c(C(C)O)nc2ccccc21` (stereo not drawn) has a growth inhibition of 15.7%.
In the case of `CN(CCCCCNC(=O)/C=N/O)Cc1ccccc1`, the growth inhibition is reported as -0.65%.
With `Nc1[nH]nc2nc(NCc3ccccc3)c3c(c12)CCN(Cc1ccccc1)C3` the growth inhibition was 24.5%.
For `COc1cccc2c1C(=O)c1c(O)c3c(c(O)c1C2=O)C[C@@](O)(C(C)=O)C[C@@H]3O[C@H]1C[C@H](N)[C@H](O)[C@H](C)O1`, the growth inhibition was 94.4% (active).
For `COc1ccc2c(c1)[nH]c1c(=O)n(CCN(C)C)cnc12`, the growth inhibition was 4.43%.
`C=CCn1c(=N)c(C(=O)OCC)cc2c(=O)n3cccc(C)c3nc21` showed a growth inhibition of 16.9%.
In the case of `O=C(Nc1ccc(N2CCN(C(=O)c3ccccc3)CC2)c(Cl)c1)c1ccc(Br)o1`, the growth inhibition is reported as 64.9% (active).
With `CCn1cc(/C=N/O)c(C)n1` the growth inhibition was -8.38%.
`CN(C)CCCN1c2ccccc2CCc2ccccc21` showed a growth inhibition of 16.1%.
In the case of `CCCCC(=O)O[C@H]1CC[C@H]2[C@@H]3CCc4cc(O)ccc4[C@H]3CC[C@]12C`, the growth inhibition is reported as 92.3% (active).
Compound `OC1(C2(O)CC(c3ccccc3)ON2)CCCCC1` (stereo not drawn) has a growth inhibition of 19.6%.
Work on `C=CCOC(=O)C1=C(C)NC(SCC(=O)N(CC)CC)=C(C#N)C1c1ccco1` (stereo not drawn) yielded a growth inhibition of 21.8%.
In the case of `CCCCCCCCCCCCCCCC(O)C(N)CO` (stereo not drawn), the growth inhibition is reported as 94.3% (active).
With `CCOc1ccc2c(C)nc(NC3=NC(C)(C)C=C(C)N3)nc2c1` the growth inhibition was 72% (active).
`COc1cc(S(=O)(=O)N2CCN(C)CC2)c(OC)cc1Br` showed a growth inhibition of 6.26%.
For `CC(C)N=c1cc2n(-c3ccc(Cl)cc3)c3ccccc3nc-2cc1Nc1ccc(Cl)cc1`, the growth inhibition was 92.5% (active).
Work on `N=c1ncn(CC(O)CN2CCOCC2)c2nc(N3CCOCC3)[nH]c12` (stereo not drawn) yielded a growth inhibition of -5.31%.
With `O=C(Cc1ccccc1)Nc1cccc(-c2nnc(-c3ccco3)o2)c1` the growth inhibition was 24%.
Work on `CCCCOc1ccc(C(=O)CCN2CCCCC2)cc1` yielded a growth inhibition of -1.37%.
`O=c1/c(=C\c2cccn2-c2ccccc2)sc2nc3ccccc3n12` gave a growth inhibition of 26.5%.
With `Cc1ccc(-n2ncc3c(NCCCOC(C)C)ncnc32)c(C)c1` the growth inhibition was 21.4%.
In the case of `CCCCCSc1nc(C)c(CC(=O)O)c(=O)[nH]1`, the growth inhibition is reported as -2.49%.
`O=C(O)C1[C@H]2C(=O)N(Cc3cccs3)C[C@]23C=C[C@H]1O3` (stereo partly drawn) showed a growth inhibition of 4.5%.
For `Oc1ccccc1-c1nc(NCCN2CCOCC2)c2ccccc2n1`, the growth inhibition was 88.2% (active).
In the case of `N#CC1=C(N)C(C#N)(C#N)[C@H](c2ccncc2)[C@H]2CN(C(=O)OCc3ccccc3)CC=C12`, the growth inhibition is reported as 57.7% (active).
`CCOC(=O)CNC(=O)CNC(=O)c1ccc(OC)cc1` gave a growth inhibition of 2.92%.
Work on `CN(Cc1ccccc1)Cc1c[nH]c2ccccc12` yielded a growth inhibition of 5.38%.
`COc1ccc(/C(O)=C2/C(=O)C(=O)N(CCCN(C)C)C2c2ccco2)cc1Cl` (stereo not drawn) showed a growth inhibition of 3.4%.
Compound `COc1cccc(NC(=O)CC2SC(=Nc3ccccc3)NC2=O)c1` (stereo not drawn) has a growth inhibition of 19.4%.
With `CCC(=O)Oc1ccc(C(CC)C(CC)c2ccc(OC(=O)CC)cc2)cc1` (stereo not drawn) the growth inhibition was 62.3% (active).
`C=CCNc1nc(N2CCCCC2)c(C#N)c2c1CN(Cc1ccccc1)CC2` gave a growth inhibition of 37.1%.
Compound `CC1(C)CC(=O)C(C=NCCN2CCN(C(=O)C34CC5CC(CC(C5)C3)C4)CC2)=C(O)C1` has a growth inhibition of 3.05%.
With `CCOc1ccc(S(=O)(=O)NC(C)(C)C)cc1-c1nc2c(C(C)(C)C)nn(C)c2c(=O)[nH]1` the growth inhibition was 62.9% (active).
Work on `O=c1[nH]nc2n1CCCCC2` yielded a growth inhibition of 2.49%.
`COc1ccc(-c2ncncc2-c2csc(C)n2)c(O)c1` gave a growth inhibition of 3.39%.
`Cn1ncc2c(Nc3ccccc3Br)ncnc21` gave a growth inhibition of 4.98%.
With `CCCCC(=O)O[C@]1(C(=O)CO)CC[C@H]2[C@@H]3CCC4=CC(=O)CC[C@]4(C)[C@H]3[C@@H](O)C[C@@]21C` the growth inhibition was 21.6%.
Work on `C[C@]12CC[C@@H]3c4ccc(O)cc4CC[C@H]3[C@@H]1CC[C@@H]2OC(=O)CCC(=O)O` yielded a growth inhibition of 14.8%.
`CCCSc1nnc2n(-c3ccccc3OC)c(=O)c3c4c(sc3n12)CCC4` gave a growth inhibition of 15.6%.
With `CCn1cc(C(=O)NCc2ccco2)c(=O)c2cc(F)c(N3CCN(C(=O)c4ccco4)CC3)cc21` the growth inhibition was 59.3% (active).
With `CN1CCN(C2=Nc3cc(Cl)ccc3Nc3ccccc32)CC1` the growth inhibition was 26%.
Work on `Cc1ccc2[nH]c3c(c2c1)CN(C(=O)CN1CC(C)OC(C)C1)CC3` (stereo not drawn) yielded a growth inhibition of 3.04%.
`O=C(NC1(C(F)(F)F)C(=O)Nc2c1c(=O)[nH]c(=O)n2-c1ccccc1)c1cccnc1` (stereo not drawn) showed a growth inhibition of 1.94%.
With `O=C1CC(NCc2ccc3c(c2)OCO3)C(=O)N1Cc1ccc2c(c1)OCO2` (stereo not drawn) the growth inhibition was 0.14%.
For `N#Cc1nc(COc2ccc(Br)cc2)oc1N1CCCC1`, the growth inhibition was 31.8%.
For `CCOC(=O)C1=Nc2ccccc2C1=[N+]=[N-]`, the growth inhibition was 61.3% (active).
In the case of `O=C(NCc1ccco1)c1ccc(=O)oc1`, the growth inhibition is reported as -3.09%.
Work on `c1ccc(-c2nnc3sc(Cc4cccs4)nn23)cc1` yielded a growth inhibition of 21.9%.
With `CCOc1cc2nc(-c3ccc(OC)c(OC)c3)nc(N3CCOCC3)c2cc1OC` the growth inhibition was 66.5% (active).
Compound `Cc1cc(C)n2c3c(c(C#N)c2n1)CC(C)(C)OC3` has a growth inhibition of 5.01%.
For `COCc1cc(=O)[nH]c(Nc2nc3ccccc3o2)n1`, the growth inhibition was 66.6% (active).
In the case of `COc1cccc(-c2nc(N3CCC(C)CC3)c3ccccc3n2)c1O`, the growth inhibition is reported as 53.7% (active).
For `CCCCn1c(O)c(C=NCCCN(C)C)c(=O)[nH]c1=O`, the growth inhibition was -0.32%.
`O=C(O)c1ccc(COc2c(F)c(F)c(F)c(F)c2F)o1` showed a growth inhibition of 3.65%.
`CCOc1ccc(/C(O)=C2/C(=O)C(=O)N(c3nc(C)c(C)s3)C2c2ccco2)cc1` (stereo not drawn) gave a growth inhibition of 18.5%.
For `CCc1nc(NC2CCCCC2)c(C#N)c2c1COC(C)(C)C2`, the growth inhibition was 46.1%.
For `COC(=O)CNc1nc(-c2cccnc2)nc2ccccc12`, the growth inhibition was 6.85%.
`Cc1ccccc1COc1ccc(/C(O)=C2/C(=O)C(=O)N(CCCn3ccnc3)C2c2ccco2)cc1` (stereo not drawn) gave a growth inhibition of 1.79%.
`CSc1nc2[nH]c3c(c2c2ncnn12)CCCC3` showed a growth inhibition of 38.4%.
